Measured values published in the OligoGym collection.

biological target: STYX; experiment: pooled miR-30 sensor sort-seq; sequence = guide strand; settings: shRNA
Further: reference of the scale not given here.

Row | Sequence | sensor-assay potency score (higher = more potent)
1 | TAAAATTTCCTGCATCTCTCGT | -0.395
2 | TTGCTTCAATATTTTGTCGTAT | -0.787
3 | TTCTTTCTTGAACATAAGCAAA | -1.59
4 | TAGGGTAGGTCCACTCCTCGGC | 0.0939
5 | TTGCTTTTCATAGCAGATGAAT | -1.47
6 | TAGCAGATGAATATGGGCCTAA | -0.352
7 | TAAATATCTAAATAACTGCTGA | -0.29
8 | TAATACAAAATCTTCTTTCTTG | 0.259
9 | TTTCTGTAGTACAGGTAGCTTG | -1
10 | TTCTGTAGTACAGGTAGCTTGC | -0.197
11 | TAGAAATTCACACTCTATGATG | -0.976
12 | TGTAGTACAGGTAGCTTGCTTT | -0.453
